Experimental data published in PubChem BioAssay.
Activity calls are given as the source filed them.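 How the source made its calls, unless noted: active means binding below the plate cutoff, the plate median minus 3 SD, with a reading above zero; inconclusive means below the plate cutoff but reading exactly zero; inactive means the rest.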

Legend:
[1] = reduced mouse 2C T cell binding to pMHC/ICAM-1 vesicles – MLPCN validation set, flow cytometry, LFA-1/ICAM-1 modulator project, pilot screen (AID 2523;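 active means response below a set limit, under 55% cells CD8-positive and vesicle-bound, and CD8 cells' 90th-percentile brightness under 279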;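 on vesicle binding response: mean PE anti-B7-1 fluorescence of CD8+ cells relative to row control; 100% = QL9-loaded vesicles with DMSO vehicle in the same plate row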); details: 2C mouse CD8+ T cells, at 7 µM, stronger effect = lower value; double positive events: measured here: CD8+/vesicle+ event percentage
[2] = molecular target: Integrin beta-1 (Homo sapiens) + Integrin alpha-4 (Homo sapiens) (UniProt P13612+P05556); experiment: alpha4beta1 integrin LIBS antibody binding reduction – U937 cells, HUTS-21 mAb, flow cytometry, validation set, VLA-4 allosteric modulator project, pilot screen (AID 2674;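 active means inhibition above 50%, about 3 SD of the validation set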;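 further: antibody binding induced by the VLA-4 ligand LDV present at three times its Kd; 0% = LDV ligand with antibody and no compound and 100% = antibody without LDV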); details: HUTS-21 LIBS mAb binding, at 6.7 µM, stronger effect = higher value, binding induced by LDV ligand
[3] = calorie-restriction mimetic ROS inhibitors, yeast – validation compound set, pilot screen (AID 2706;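 active means superoxide response below 65% of plate, a cut near 3 SD across the whole screen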;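 further: yeast exposed to compound for one week at 30 degrees C before staining; 100% = mean of all compound wells on the same plate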); details: S. cerevisiae aging, superoxide DHE fluorescence; at 10 µM, stronger effect = lower value
[4] = molecular target: Beta-adrenergic receptor kinase 1 (Homo sapiens) (UniProt P25098); experiment: GRK2 binders displacing RNA aptamer, biochemical, validation, human GRK2, bead flow cytometry (AID 488806;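 active means aptamer binding inhibition above 30%, about 3 SD of noise from non-fluorescent compounds; inactive means inhibition at or below 30%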); details: bead-bound GRK2, FAM-aptamer displacement, at 10 µM, stronger effect = higher value
[5] = molecular target: Beta-2 adrenergic receptor (Homo sapiens) (UniProt P07550); experiment: agonist-induced loss of surface beta2AR – cell-based, FAP fluorogen, flow cytometry, validation set, pilot screen (AID 504459;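 active means percent response above 42, roughly 3 SD of non-fluorescent test compounds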;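 further: agonist-driven loss of surface beta2AR via internalization measured by FAP dye flow cytometry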); details: Am2.2-beta2AR cells, at 10 µM, stronger effect = higher value
[6] = molecular target: AP-2 complex subunit beta (Homo sapiens) (UniProt P63010); experiment: beta-arrestin/AP2 interaction blockers – biochemical, validation set, GST-AP2 beads, flow cytometry, pilot screen (AID 504541;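 active means inhibition above 54%, about 3 SD of non-fluorescent compounds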;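 further: AP2 carries R879A mutation and is captured from E. coli lysate; bead-bound FITC arrestin peptide fluorescence measuring arrestin peptide binding to AP2; 0% = DMSO wells and 100% = excess unlabeled arrestin peptide control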); details: FITC arrestin peptide, at 10 µM, stronger effect = higher value, AP2 beta2 appendage fragment, R879A mutant
[7] = cytosolic pH regulators acting via V-ATPase – S. cerevisiae, pHLuorin, HTS validation (AID 504600; in the data active means response above about 15%;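 further: plate controls were DMSO for no effect and reference compound for full effect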); details: V-ATPase proton transport, at 10 µM, stronger effect = higher value
[8] = tested on: anti-desmoglein-3 scFv antibody binding to human DSG3; experiment: blockers of pathogenic pemphigus antibody–desmoglein-3 binding – biochemical, validation compound set, bead-based, flow cytometry, pilot screen (AID 588368); details: Protein G beads, DSG3-Fc, scFv-GFP binding, at 10 µM, stronger effect = lower value;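 further: signal is the median channel fluorescence of bead-bound GFP antibody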
[9] = Nile Red efflux blockade in pump-expressing yeast – validation compound set, multiplex, phenotypic, pilot screen (AID 588506;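 active means efflux inhibition above 0.42, the validation set average plus 4 SD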;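 further: Nile Red retained in cells so higher fluorescence means more efflux inhibition; 0 = negative control wells and 1 = enniatin B 25 µM full block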); details: S. cerevisiae pump-expressing triplex, Nile Red efflux flow cytometry; at 10 µM; stronger effect = higher value; the pumps come from Candida albicans
[10] = molecular target: ATP-binding cassette sub-family B member 6 (Homo sapiens) (UniProt Q9NP58); experiment: blockers of ABCB6-driven porphyrin uptake – K562-ABCB6 cells, flow cytometry, validation set, pilot screen (AID 588550;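 active means inhibition above the screen-wide mean plus 3 SD, about 51%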;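 further: 0% = DMSO wells and 100% = benzethonium chloride 70 µM positive control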); details: K562-ABCB6 porphyrin accumulation, 1 h, at 10 µM, stronger effect = higher value
[11] = AML differentiation inducers, ER-HoxA9 marrow cells – cell-based, GFP/MAC1 double positive, flow cytometry, validation set, primary screen (AID 588685;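 active means differentiation response of at least 50%, scaled between solvent and reference control, from cells with both markers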;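 further: compound exposure lasts four days before antibody staining and flow analysis; 0% = DMSO wells and 100% = 5 µM fulvestrant positive control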); details: stronger effect = higher value, normalized: vehicle 0, fulvestrant 100

AP-2 complex subunit beta (Homo sapiens), sequence (P63010 whole entry, looked up, the tested form may be a part, one chain of several): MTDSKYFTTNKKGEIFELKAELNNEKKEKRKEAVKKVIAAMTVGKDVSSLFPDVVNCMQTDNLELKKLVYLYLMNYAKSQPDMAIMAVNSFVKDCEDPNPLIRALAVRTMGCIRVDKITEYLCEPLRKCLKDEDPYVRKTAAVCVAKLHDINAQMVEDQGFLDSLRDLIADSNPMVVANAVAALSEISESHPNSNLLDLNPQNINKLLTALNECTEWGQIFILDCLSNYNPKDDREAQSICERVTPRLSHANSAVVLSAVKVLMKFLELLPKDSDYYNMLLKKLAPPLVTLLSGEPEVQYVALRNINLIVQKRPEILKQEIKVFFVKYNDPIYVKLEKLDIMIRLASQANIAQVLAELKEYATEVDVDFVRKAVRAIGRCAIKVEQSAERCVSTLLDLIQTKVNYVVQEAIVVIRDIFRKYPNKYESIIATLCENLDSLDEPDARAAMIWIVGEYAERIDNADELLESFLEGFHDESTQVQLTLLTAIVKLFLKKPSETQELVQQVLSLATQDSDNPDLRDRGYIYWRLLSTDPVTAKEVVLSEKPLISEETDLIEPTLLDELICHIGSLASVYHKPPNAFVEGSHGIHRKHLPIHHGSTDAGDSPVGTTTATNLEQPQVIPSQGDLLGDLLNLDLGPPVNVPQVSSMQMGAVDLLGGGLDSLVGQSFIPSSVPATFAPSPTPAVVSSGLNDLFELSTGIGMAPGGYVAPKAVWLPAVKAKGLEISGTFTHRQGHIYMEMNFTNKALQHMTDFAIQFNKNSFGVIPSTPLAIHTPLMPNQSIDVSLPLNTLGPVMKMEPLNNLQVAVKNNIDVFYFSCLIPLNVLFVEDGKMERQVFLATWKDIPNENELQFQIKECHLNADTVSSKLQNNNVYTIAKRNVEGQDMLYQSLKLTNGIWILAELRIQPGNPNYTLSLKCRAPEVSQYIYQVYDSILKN
ATP-binding cassette sub-family B member 6 (Homo sapiens), sequence (Q9NP58 whole entry, looked up): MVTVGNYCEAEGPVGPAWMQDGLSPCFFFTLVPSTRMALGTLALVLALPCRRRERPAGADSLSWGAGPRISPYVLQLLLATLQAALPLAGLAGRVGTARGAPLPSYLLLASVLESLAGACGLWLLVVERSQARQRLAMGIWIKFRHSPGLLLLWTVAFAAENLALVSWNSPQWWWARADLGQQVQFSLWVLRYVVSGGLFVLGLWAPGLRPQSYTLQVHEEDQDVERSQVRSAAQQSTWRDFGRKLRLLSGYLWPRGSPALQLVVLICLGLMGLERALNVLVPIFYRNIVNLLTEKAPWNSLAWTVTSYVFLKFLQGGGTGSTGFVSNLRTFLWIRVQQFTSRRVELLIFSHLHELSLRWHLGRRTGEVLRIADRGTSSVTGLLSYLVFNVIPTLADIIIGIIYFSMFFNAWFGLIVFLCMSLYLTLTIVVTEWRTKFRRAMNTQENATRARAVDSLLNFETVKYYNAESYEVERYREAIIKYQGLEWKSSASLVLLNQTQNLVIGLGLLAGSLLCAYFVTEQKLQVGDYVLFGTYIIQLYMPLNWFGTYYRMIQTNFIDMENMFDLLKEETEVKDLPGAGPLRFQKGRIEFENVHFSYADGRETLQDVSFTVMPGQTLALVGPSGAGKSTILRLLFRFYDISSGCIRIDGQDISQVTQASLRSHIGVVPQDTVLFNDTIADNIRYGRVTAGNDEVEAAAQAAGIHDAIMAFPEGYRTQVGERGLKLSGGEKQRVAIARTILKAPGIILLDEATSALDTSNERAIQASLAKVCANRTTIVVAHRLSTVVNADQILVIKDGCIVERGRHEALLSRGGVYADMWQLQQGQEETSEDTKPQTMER
Beta-adrenergic receptor kinase 1 (Homo sapiens), sequence (P25098 whole entry, looked up): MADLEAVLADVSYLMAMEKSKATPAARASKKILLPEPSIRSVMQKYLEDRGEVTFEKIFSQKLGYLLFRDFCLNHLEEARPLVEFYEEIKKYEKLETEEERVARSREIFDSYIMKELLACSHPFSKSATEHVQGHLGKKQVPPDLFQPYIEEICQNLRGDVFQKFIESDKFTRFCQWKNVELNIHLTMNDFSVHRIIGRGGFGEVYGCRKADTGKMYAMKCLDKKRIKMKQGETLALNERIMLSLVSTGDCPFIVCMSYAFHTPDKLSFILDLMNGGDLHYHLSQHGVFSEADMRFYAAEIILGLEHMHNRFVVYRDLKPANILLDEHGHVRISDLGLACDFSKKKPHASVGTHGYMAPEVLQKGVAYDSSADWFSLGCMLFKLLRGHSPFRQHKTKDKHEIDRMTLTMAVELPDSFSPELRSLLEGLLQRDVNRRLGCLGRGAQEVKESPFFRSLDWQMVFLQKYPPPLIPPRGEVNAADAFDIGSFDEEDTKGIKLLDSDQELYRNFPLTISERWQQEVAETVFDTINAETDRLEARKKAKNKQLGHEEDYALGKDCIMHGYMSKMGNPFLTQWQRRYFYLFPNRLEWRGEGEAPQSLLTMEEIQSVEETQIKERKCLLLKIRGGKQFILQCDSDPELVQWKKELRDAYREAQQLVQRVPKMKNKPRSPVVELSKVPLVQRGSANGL
Integrin beta-1 (Homo sapiens) + Integrin alpha-4 (Homo sapiens), sequence (P05556 whole entry, looked up): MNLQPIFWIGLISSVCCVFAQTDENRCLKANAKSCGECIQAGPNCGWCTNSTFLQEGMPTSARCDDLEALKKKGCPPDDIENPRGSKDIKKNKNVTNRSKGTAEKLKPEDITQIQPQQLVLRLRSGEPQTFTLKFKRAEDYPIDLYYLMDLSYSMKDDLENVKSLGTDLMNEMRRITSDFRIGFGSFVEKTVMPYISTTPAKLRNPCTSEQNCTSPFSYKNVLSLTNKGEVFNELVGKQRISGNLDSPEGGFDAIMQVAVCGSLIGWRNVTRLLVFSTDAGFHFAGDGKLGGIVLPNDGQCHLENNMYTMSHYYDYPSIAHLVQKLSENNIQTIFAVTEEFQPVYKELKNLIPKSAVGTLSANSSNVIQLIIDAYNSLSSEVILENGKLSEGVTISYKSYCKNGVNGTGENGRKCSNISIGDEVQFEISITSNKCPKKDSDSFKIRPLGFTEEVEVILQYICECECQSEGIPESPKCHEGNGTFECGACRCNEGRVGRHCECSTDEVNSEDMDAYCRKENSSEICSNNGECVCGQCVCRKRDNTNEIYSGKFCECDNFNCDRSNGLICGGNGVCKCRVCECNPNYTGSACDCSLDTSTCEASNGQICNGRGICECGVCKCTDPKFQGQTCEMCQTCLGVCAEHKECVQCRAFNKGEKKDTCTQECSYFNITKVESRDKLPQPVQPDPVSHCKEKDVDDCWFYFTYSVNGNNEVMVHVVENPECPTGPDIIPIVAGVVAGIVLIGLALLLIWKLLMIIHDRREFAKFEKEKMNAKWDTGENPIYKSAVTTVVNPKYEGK
Integrin beta-1 (Homo sapiens) + Integrin alpha-4 (Homo sapiens), sequence (P13612 whole entry, looked up): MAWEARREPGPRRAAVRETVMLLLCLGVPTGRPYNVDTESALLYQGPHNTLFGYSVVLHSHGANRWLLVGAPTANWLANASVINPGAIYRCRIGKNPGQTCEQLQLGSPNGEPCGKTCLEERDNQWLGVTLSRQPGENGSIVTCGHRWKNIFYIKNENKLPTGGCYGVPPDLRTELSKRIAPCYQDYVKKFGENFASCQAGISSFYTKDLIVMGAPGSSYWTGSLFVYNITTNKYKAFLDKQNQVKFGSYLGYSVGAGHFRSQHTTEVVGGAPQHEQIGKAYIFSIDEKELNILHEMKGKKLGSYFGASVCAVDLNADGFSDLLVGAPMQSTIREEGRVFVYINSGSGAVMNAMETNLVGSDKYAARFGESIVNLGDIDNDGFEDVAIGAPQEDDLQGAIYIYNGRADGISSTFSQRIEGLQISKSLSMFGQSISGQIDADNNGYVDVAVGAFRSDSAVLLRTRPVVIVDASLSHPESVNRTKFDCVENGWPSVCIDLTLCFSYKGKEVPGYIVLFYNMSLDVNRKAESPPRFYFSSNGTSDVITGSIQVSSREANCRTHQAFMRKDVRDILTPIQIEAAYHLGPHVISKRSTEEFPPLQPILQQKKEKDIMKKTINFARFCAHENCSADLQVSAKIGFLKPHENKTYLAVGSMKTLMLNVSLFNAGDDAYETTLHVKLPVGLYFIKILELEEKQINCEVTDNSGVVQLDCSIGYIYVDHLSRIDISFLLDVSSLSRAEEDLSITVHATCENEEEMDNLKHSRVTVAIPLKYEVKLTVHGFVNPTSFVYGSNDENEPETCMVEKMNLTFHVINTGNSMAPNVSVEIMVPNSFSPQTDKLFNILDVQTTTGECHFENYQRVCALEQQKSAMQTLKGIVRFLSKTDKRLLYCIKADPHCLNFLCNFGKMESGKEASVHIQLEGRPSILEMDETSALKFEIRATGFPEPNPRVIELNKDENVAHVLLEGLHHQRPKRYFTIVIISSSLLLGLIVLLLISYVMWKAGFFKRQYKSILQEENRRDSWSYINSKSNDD
Beta-2 adrenergic receptor (Homo sapiens), sequence (P07550 whole entry, looked up): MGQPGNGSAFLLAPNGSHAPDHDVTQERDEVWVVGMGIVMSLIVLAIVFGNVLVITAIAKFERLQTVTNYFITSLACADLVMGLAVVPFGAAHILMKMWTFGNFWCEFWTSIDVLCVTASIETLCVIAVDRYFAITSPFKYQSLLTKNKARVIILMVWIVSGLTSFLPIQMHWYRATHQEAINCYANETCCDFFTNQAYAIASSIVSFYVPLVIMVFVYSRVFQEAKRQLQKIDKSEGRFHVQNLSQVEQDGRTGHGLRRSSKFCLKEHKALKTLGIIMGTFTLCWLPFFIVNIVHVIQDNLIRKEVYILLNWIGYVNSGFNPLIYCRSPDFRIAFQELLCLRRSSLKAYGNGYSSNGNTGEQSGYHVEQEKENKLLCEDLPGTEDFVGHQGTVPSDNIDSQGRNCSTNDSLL

SMILES	double positive events [1] [%]	vesicle binding response [1]	inhibition [2]	superoxide response (% of plate) [3]	aptamer binding inhibition [4]	response [5]	inhibition [6]	response [7]	binding (% of control) [8]	efflux inhibition (fraction of control) [9]	inhibition [10]	differentiation response [11]
CN1CCN(CCCN2c3ccccc3Sc3ccc(C(F)(F)F)cc32)CC1	64.7	215% (inactive)	57.6% (active)	80.3% (inactive)	-2% (inactive)	23.7% (inactive)	1.45% (inactive)	24.5% (active)	109% (inactive)	0 (inactive)	8% (inactive)	7.82% (inactive)
CC1(C)O[C@@H]2C[C@H]3[C@@H]4CCC5=CC(=O)C=C[C@]5(C)[C@@]4(F)[C@@H](O)C[C@]3(C)[C@]2(C(=O)CO)O1	61.2	123% (inactive)	0.25% (inactive)	91.8% (inactive)	-1% (inactive)	10.2% (inactive)	-3.89% (inactive)	-1.77% (inactive)	107% (inactive)	-0.22 (inactive)	2% (inactive)	40.8% (inactive)
CC(C)OC(=O)CC1C(=O)NCCN1C(=S)NC(=O)c1ccccc1Cl (configuration not stated)	57.9	115% (inactive)	-5.11% (inactive)	94.8% (inactive)	1% (inactive)	11.7% (inactive)	7.65% (inactive)	-6.29% (inactive)	111% (inactive)	0 (inactive)	-197% (inactive)	-10.4% (inactive)
CCn1cc(C(=O)O)c(=O)c2cc(F)c(N3CCNCC3)cc21	70.1	276% (inactive)	14.2% (inactive)	104% (inactive)	2% (inactive)	29.6% (inactive)	5.87% (inactive)	7.15% (inactive)	98% (inactive)	0 (inactive)	2% (inactive)	10.8% (inactive)
Cc1oc2c(CN3CCCC3)c(O)ccc2c(=O)c1-c1ccc(Cl)cc1	75.9	328% (inactive)	3.14% (inactive)	81.5% (inactive)	1% (inactive)	-23.2% (inactive)	6.26% (inactive)	-0.55% (inactive)	96.9% (inactive)	0 (inactive)	10% (inactive)	-1.05% (inactive)
COc1ccc(CCn2c(C)cc3c(c2=O)C(c2ccncc2)C(C#N)=C(N)O3)cc1OC (configuration not stated)	59.3	179% (inactive)	-1.79% (inactive)	102% (inactive)	6% (inactive)	10.6% (inactive)	-6.51% (inactive)	0.22% (inactive)	101% (inactive)	-0.13 (inactive)	6% (inactive)	12% (inactive)
O=C(NCCc1cccc(F)c1)[C@@H]1CSC2c3ccccc3C(=O)N21 (some centres not stated)	63.2	251% (inactive)	5.03% (inactive)	97.1% (inactive)	5% (inactive)	1.99% (inactive)	-1.7% (inactive)	0.26% (inactive)	101% (inactive)	0.12 (inactive)	7% (inactive)	2.4% (inactive)
CN(C)CCCNc1ncnc2c1cnn2-c1ccccc1	70.3	336% (inactive)	16% (inactive)	94.4% (inactive)	-2% (inactive)	8.67% (inactive)	-0.95% (inactive)	1.69% (inactive)	97% (inactive)	0.12 (inactive)	12% (inactive)	23.2% (inactive)
CC(=O)NCCCC(=O)NC(CCC(=O)OCc1ccccc1)C(=O)OCc1ccccc1 (configuration not stated)	72.6	425% (inactive)	5.03% (inactive)	86.7% (inactive)	1% (inactive)	6.65% (inactive)	-8.67% (inactive)	-0.06% (inactive)	96.8% (inactive)	0.4 (inactive)	2% (inactive)	34.4% (inactive)
O=c1ccc2ccccc2o1	62.3	162% (inactive)	-3.77% (inactive)	95.1% (inactive)	-7% (inactive)	0.92% (inactive)	1.88% (inactive)	-9% (inactive)	103% (inactive)	-0.02 (inactive)	-8% (inactive)	2.74% (inactive)
CC(=O)c1cn(C)c(=O)[nH]c1=O	60.8	243% (inactive)	-7.25% (inactive)	103% (inactive)	3% (inactive)	72.3% (active)	-5.48% (inactive)	0.64% (inactive)	107% (inactive)	-0.24 (inactive)	2% (inactive)	-8.8% (inactive)
CCc1ccc(/C=C2\SC(=S)N(CCC(=O)N3CCN(C)CC3)C2=O)cc1	56.3	275% (inactive)	-16.8% (inactive)	90.8% (inactive)	-1% (inactive)	39.6% (inactive)	-7.8% (inactive)	-6.7% (inactive)	101% (inactive)	0.3 (inactive)	2% (inactive)	10.4% (inactive)
CC(C)(C)c1ccc(C(O)CCCN2CCC(C(O)(c3ccccc3)c3ccccc3)CC2)cc1 (configuration not stated)	64.6	199% (inactive)	38.9% (inactive)	54.7% (active)	-1% (inactive)	74.7% (active)	2.19% (inactive)	16.5% (active)	112% (inactive)	0.59 (active)	10% (inactive)	0.92% (inactive)
COc1cc(OC)c(C2C(C#N)=C(N)OC3=C2C(=O)CC(C)(C)C3)cc1OC (configuration not stated)	59.9	137% (inactive)	5.61% (inactive)	109% (inactive)	2% (inactive)	10.6% (inactive)	5.17% (inactive)	-1.86% (inactive)	102% (inactive)	-0.38 (inactive)	13% (inactive)	-11.9% (inactive)
CCOC(=O)C1C(=O)CC(C)(O)C(C(=O)OCC)C1/C=C/c1ccccc1 (configuration not stated)	61.6	115% (inactive)	2.93% (inactive)	96.1% (inactive)	2% (inactive)	4.95% (inactive)	1.5% (inactive)	-0.5% (inactive)	102% (inactive)	-0.07 (inactive)	-11% (inactive)	-10.4% (inactive)
C=CCNC(=S)N1CCc2c([nH]c3ccccc23)C1C (configuration not stated)	60.6	194% (inactive)	15.1% (inactive)	99% (inactive)	-3% (inactive)	-13% (inactive)	-13.8% (inactive)	2.11% (inactive)	102% (inactive)	-0.09 (inactive)	15% (inactive)	-11.9% (inactive)
CC(=O)OCC(OC(C)=O)C(OC(C)=O)C(OC(C)=O)C(=O)Nc1cccc(C)c1 (configuration not stated)	59.9	153% (inactive)	-4.52% (inactive)	110% (inactive)	3% (inactive)	4.29% (inactive)	-4.4% (inactive)	1.1% (inactive)	97% (inactive)	-0.1 (inactive)	2% (inactive)	-10.4% (inactive)
COc1cc2ccc(=O)oc2c(O)c1OCC=C(C)C	63.7	190% (inactive)	-12.9% (inactive)	102% (inactive)	-1% (inactive)	-9.13% (inactive)	-0.67% (inactive)	-0.32% (inactive)	98.2% (inactive)	0.05 (inactive)	10% (inactive)	7.09% (inactive)
C#CCN(C)CCCOc1ccc(Cl)cc1Cl	56.3	64.3% (inactive)	-7.12% (inactive)	96.4% (inactive)	0% (inactive)	-6.11% (inactive)	-2.33% (inactive)	1.85% (inactive)	96.3% (inactive)	0.3 (inactive)	12% (inactive)	-1.64% (inactive)
CCCN1C[C@H](CSC)C[C@@H]2c3cccc4[nH]cc(c34)C[C@H]21	58.9	167% (inactive)	-8.78% (inactive)	77.2% (inactive)	-1% (inactive)	-19.4% (inactive)	1.85% (inactive)	78.5% (active)	105% (inactive)	0 (inactive)	-37% (inactive)	-10.9% (inactive)
O=C(Cc1ccc(Br)cc1)c1ccc(O)cc1O	58.3	228% (inactive)	-23.6% (inactive)	97.7% (inactive)	-1% (inactive)	-3.21% (inactive)	-2.59% (inactive)	1.13% (inactive)	105% (inactive)	0.09 (inactive)	2% (inactive)	12.3% (inactive)
COc1ccc(CCNC(=O)CC(c2ccccc2)c2cccc(C)c2O)cc1OC (configuration not stated)	62.6	190% (inactive)	16.2% (inactive)	96.3% (inactive)	1% (inactive)	5.7% (inactive)	-1.67% (inactive)	1.13% (inactive)	101% (inactive)	-0.46 (inactive)	10% (inactive)	-3.28% (inactive)
NC12CC3CC(C1)CC(O)(C3)C2	65.4	201% (inactive)	2.66% (inactive)	95.4% (inactive)	3% (inactive)	-10% (inactive)	-6.38% (inactive)	2.64% (inactive)	99% (inactive)	0.14 (inactive)	11% (inactive)	4.15% (inactive)
CC(=O)OCC(=O)[C@@]1(OC(C)=O)[C@@H](C)C[C@H]2[C@@H]3C[C@H](F)C4=CC(=O)C=C[C@]4(C)[C@@]3(F)[C@@H](O)C[C@@]21C	61.9	157% (inactive)	-11.8% (inactive)	97.6% (inactive)	-1% (inactive)	5.99% (inactive)	1.66% (inactive)	-2.14% (inactive)	103% (inactive)	-0.015 (inactive)	-2% (inactive)	4.2% (inactive)
CNCCc1ccccn1	60	212% (inactive)	15.1% (inactive)	122% (inactive)	-6% (inactive)	-19.8% (inactive)	-12.3% (inactive)	-10.1% (inactive)	100% (inactive)	0 (inactive)	1% (inactive)	2.89% (inactive)
C[C@H]1O[C@H]1P(=O)(O)O	66.2	197% (inactive)	15.1% (inactive)	95.9% (inactive)	5% (inactive)	-11.7% (inactive)	6.72% (inactive)	17.1% (active)	103% (inactive)	-0.09 (inactive)	9% (inactive)	12.8% (inactive)
